# According to PubChem BioAssay (NCATS):
# Inconclusive results are not listed. Where a call stands in place of a potency, no number is given. Unmarked numbers belong to inactive results. Activity calls are given as the source filed them. Calls come from the whole dose curve; as a rule, active = well fitted curve in the direction sought with a large enough effect; inconclusive = small, poorly fitted or top-dose-only effect, or another doubt; inactive = no such curve, though single readings can be large; an effect the other way counts as inactive or inconclusive.
# Columns and labels:
# OV90 = test: Primary qHTS to identify gynecologic anti-cancer compounds using libraries of approved drugs and bioactive compounds (AID 1345084); conditions: Gynecologic cancer cell panel viability, ATPlite luminescence, 48 h; series mostly up to 57.5 µM; note: nearly all actives have a fitted effect of over 55% in size
# Summary of the method: (§1)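 Cell viability after 48 h drug treatment, ATPlite luminescence readout; five doses.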
# PA-1 = test: as above; conditions: Gynecologic cancer cell panel viability, ATPlite luminescence, 48 h; series mostly up to 57.5 µM
# Summary of the method: as §1
# Tov-21-G = test: as above; conditions: Gynecologic cancer cell panel viability, ATPlite luminescence, 48 h; series mostly up to 57.5 µM
# Summary of the method: as §1
# Tov112D = test: as above; conditions: Gynecologic cancer cell panel viability, ATPlite luminescence, 48 h; series mostly up to 57.5 µM
# Summary of the method: as §1
# [1] = qHTS assay to identify inhibitors of the type 1 interferon - major histocompatibility complex class I in skeletal muscle: Counter screen cell viability and HiBit confirmation (AID 1347412); conditions: iHSKM muscle cells + IFN-b, HiBiT or CellTiter-Glo, 24 h, Viability; for activity change, negative = inhibition: at 45.9 µM (top of the series); for all read-outs here: nearly all actives have a fitted effect of over 60% in size
# Summary of the method: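 CRISPR HLA-B*08:01-HiBit immortalized human myoblasts (C25cl48) stimulated with 4 ng/ml IFN-beta and compounds (12-point 1:3, top 46 uM final) for 24 h at 37 C. Duplicate plates read by HiBit lytic luminescence or CellTiter Glo ATP.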
# [2] = Drug repurposing screens with cells derived from glioblastoma tumor samples (AID 1345199); conditions: GBM patient neurospheres viability, ATP luminescence, 48 h; note: nearly all actives have a fitted effect of over 40% in size
# Summary of the method: (§2)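 Primary testing used CD133+ neurospheres from four GBM patients, seven concentrations, 48 h exposure and ATP-based viability; confirmation added three slower-growing patient lines.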
# astro = test: as above; conditions: viability, ATP luminescence, 48 h; series mostly up to 91.6 µM
# Summary of the method: as §2
# SKOV3 = test: Primary qHTS to identify gynecologic anti-cancer compounds using libraries of approved drugs and bioactive compounds (AID 1345084); conditions: Gynecologic cancer cell panel viability, ATPlite luminescence, 48 h; series mostly up to 57.5 µM; note: nearly all actives have a fitted effect of over 55% in size
# Summary of the method: as §1
# Potency is the fitted concentration of half-maximal effect.
compound,measurement,setting,value
CC(=O)c1ccc2c(c1)C(O)C(C(C)(C)O)O2 (configuration not stated),Potency,OV90,inactive
same,Potency,PA-1,inactive
same,Potency,Tov-21-G,inactive
same,Potency,Tov112D,inactive
O=C(O)CC1CCC(c2ccc(-c3ccc4nc(C(=O)NCc5ccc(OC(F)(F)F)cc5)cn4c3)cc2)CC1 (configuration not stated),Potency,OV90,inactive
same,Potency,PA-1,inactive
same,Potency,Tov-21-G,inactive
same,Potency,Tov112D,inactive
Cc1cc(C(N)=O)ccc1-n1c(CCC(=O)O)ccc1-c1ccc(-n2ccnc2)cc1,Potency,OV90,inactive
same,Potency,PA-1,inactive
same,Potency,Tov-21-G,inactive
same,Potency,Tov112D,inactive
COc1c(Nc2ncc(Cl)c(N[C@H]3[C@@H](C(N)=O)[C@@H]4C=C[C@H]3C4)n2)ccc2c1CC[C@@H](N1CCOCC1)CC2,Potency,OV90,inactive
same,Potency,PA-1,inactive
same,Potency,Tov-21-G,inactive
same,Potency,Tov112D,inactive
Cc1ccccc1CN1C2=NCCN2C(=O)C2=C1CCN(Cc1ccccc1)C2,Potency,OV90,inactive
same,Potency,PA-1,inactive
same,Potency,Tov-21-G,inactive
same,Potency,Tov112D,inactive
CC1(C)CC[C@]2(C(=O)O)CC[C@]3(C)C(=CCC4[C@@]5(C)C[C@@H](O)[C@H](O)C(C)(C)C5CC[C@]43C)C2C1 (some centres not stated),Potency,OV90,inactive
same,Potency,PA-1,inactive
same,Potency,Tov-21-G,inactive
same,Potency,Tov112D,inactive
CC(NC(=O)CCc1nc2ccccc2c(=O)[nH]1)c1ccccc1 (configuration not stated),Potency,OV90,inactive
same,Potency,PA-1,inactive
same,Potency,Tov-21-G,inactive
same,Potency,Tov112D,inactive
C/C=C/C1=CC2=C(CO1)C(=O)C(C)(O)C(OC(=O)c1c(C)cc(OC)cc1O)C2 (configuration not stated),Potency,OV90,inactive
same,Potency,PA-1,inactive
same,Potency,Tov-21-G,inactive
same,Potency,Tov112D,inactive
CC#CC(=O)N1CCC[C@H]1c1nc(-c2ccc(C(=O)Nc3ccccn3)cc2)c2c(N)nccn12,Potency,OV90,inactive
same,Potency,PA-1,inactive
same,Potency,Tov-21-G,inactive
same,Potency,Tov112D,inactive
CCC(=O)O[C@H]1C(C)(C)[C@H]([C@@H](O)C(=O)OC)[C@]2(C)C(=O)[C@@]1(O)[C@H]1O[C@]13C1CC(=O)O[C@@H](c4ccoc4)[C@]1(C)CCC32 (some centres not stated),Potency,OV90,inactive
same,Potency,PA-1,inactive
same,Potency,Tov-21-G,inactive
same,Potency,Tov112D,inactive
CC1=CC(=O)[C@]2(O[C@@H]3O[C@@H](C)[C@H](O)[C@@H](O)[C@H]3OC(=O)/C=C/c3ccccc3)C=CO[C@@H](O[C@@H]3O[C@H](CO)[C@@H](O)[C@H](O)[C@H]3O)[C@H]12,Potency,OV90,inactive
same,Potency,PA-1,inactive
same,Potency,Tov-21-G,inactive
same,Potency,Tov112D,inactive
c1ccc(N2CCN(CCc3nn[nH]n3)CC2)cc1,Potency,OV90,inactive
same,Potency,PA-1,inactive
same,Potency,Tov-21-G,inactive
same,Potency,Tov112D,inactive
COC(=O)N[C@@H](C)CNc1nccc(-c2cn(C(C)C)nc2-c2cc(Cl)cc(NS(C)(=O)=O)c2F)n1,Potency,OV90,inactive
same,Potency,PA-1,inactive
same,Potency,Tov-21-G,1.58 µM (active)
same,Potency,Tov112D,inactive
same,"activity change, negative = inhibition",[1],-18.1%
CCC(O)C(C)C1CCC(C(C)C(=O)O)O1 (configuration not stated),Potency,OV90,inactive
same,Potency,PA-1,inactive
same,Potency,Tov-21-G,inactive
same,Potency,Tov112D,inactive
CC(=O)O[C@H]1C(=O)[C@@]2(C)[C@H]([C@H](OC(=O)c3ccccc3)[C@]3(O)C[C@H](OC(=O)[C@H](O)[C@@H](NC(=O)c4ccccc4)c4ccccc4)C(C)=C1C3(C)C)[C@]1(OC(C)=O)CO[C@@H]1C[C@@H]2O,"activity, negative = cell killing","[2]; at 45.9 µM (top of the series), tumour line B",-12.5%
same,Potency,[2]; tumour line A,31.6 µM (active)
same,Potency,[2]; tumour line D,0.1 µM (active)
same,Potency,astro,39.8 µM (active)
CCOc1cc2ncc(C#N)c(Nc3ccc(F)c(Cl)c3)c2cc1NC(=O)/C=C/CN(C)C,Potency,[1],17.6 µM (active)
CCOc1cc(C(=O)N2CCC(N3CCN(C)CC3)CC2)ccc1Nc1ncc2c(n1)N(C1CCCC1)c1ccccc1C(=O)N2C,"activity change, negative = inhibition",[1],-25.1%
O=C(c1ccccc1)c1ccc2nc(NC(=O)c3csc(C4CCN(c5ncnc6ccsc56)CC4)n3)[nH]c2c1,Potency,OV90,17.8 µM (active)
same,Potency,Tov112D,12.6 µM (active)
COC(C(=O)N1Cc2[nH]nc(NC(=O)c3ccc(N4CCN(C)CC4)cc3)c2C1)c1ccccc1 (configuration not stated),Potency,PA-1,7.94 µM (active)
same,Potency,SKOV3,17.8 µM (active)
same,Potency,Tov-21-G,12.6 µM (active)
C=C(C)C(=O)OC1CC2(C)OC(=CC2=O)C(=C)CC2OC(=O)C(COC)C12 (configuration not stated),Potency,OV90,inactive
same,Potency,Tov112D,inactive
C/C(=C\CCC(C)CCO)C(=O)OC1(C)CCC2C(C(=O)O)=COC(OC3OC(CO)C(O)C(O)C3O)C21 (configuration not stated),Potency,OV90,inactive
same,Potency,Tov-21-G,inactive
same,Potency,Tov112D,inactive
C=CC(=O)Nc1cc(Nc2nccc(-c3c[nH]c4ccccc34)n2)c(OC)cc1N(C)CCN(C)C,Potency,PA-1,4.47 µM (active)
Oc1ccc(CNc2ccccc2F)c2cccnc12,Potency,PA-1,17.8 µM (active)
C=C1C(=O)O[C@H]2C1[C@H](OC(=O)/C(=C/CO)COC(=O)/C(C)=C/CO)CC(=C)[C@@H]1CC(=O)[C@@H](C)[C@@H]12 (some centres not stated),Potency,OV90,inactive
same,Potency,Tov112D,inactive
C[C@@H](Oc1cc(-n2cnc3ccc(OC4CCN(C)CC4)cc32)sc1C(N)=O)c1ccccc1C(F)(F)F,Potency,PA-1,0.316 µM (active)
CCC1C(=O)N(C)c2cnc(Nc3ccc(C(=O)NC4CCC(N5CCN(CC6CC6)CC5)CC4)cc3OC)nc2N1C(C)C (configuration not stated),Potency,PA-1,0.316 µM (active)
C/C=C/c1ccc2oc(-c3ccc(O)c(OC)c3)c(C)c2c1,Potency,OV90,20 µM (active)
same,Potency,Tov-21-G,inactive
same,Potency,Tov112D,inactive
